From PubChem BioAssay (NCI)
About 79,000 compounds went through this panel and 15% of them were active in at least one assay; those are over-represented in the sample as a whole. Values without a mark were called inactive. The source made the active and inactive calls. No stated cut-off is given here; in the data, active means growth inhibition above about 70%; inactive means the rest.

Tests used:
[1] = NCI Yeast Anticancer Drug Screen. Data for the rad50 strain (AID 155);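 further: 0% = growth of vehicle-only cultures of the same strain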; settings: S. cerevisiae rad50 strain growth inhibition, active compounds read high
How it was run: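 Genetically altered yeast (DNA repair pathway); compound treatment; growth inhibition vs vehicle ctrl.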

[2] = NCI Yeast Anticancer Drug Screen. Data for the mec2-1 strain (AID 157); settings: S. cerevisiae mec2-1 strain, active compounds read high
How it was run: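 Compounds were applied to mec2-1 yeast cells. Their growth was then compared with that of vehicle-treated cultures to give growth inhibition.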

[3] = NCI Yeast Anticancer Drug Screen. Data for the sgs1 mgt1 strain (AID 161);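 further: 0% = growth of cultures given vehicle only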; settings: S. cerevisiae sgs1 mgt1 strain, active compounds read high
How it was run: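 Compounds are added to genetically altered yeast, and growth is compared with cultures given vehicle alone to give percent inhibition.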

[4] = NCI Yeast Anticancer Drug Screen. Data for the cln2 rad14 strain (AID 165);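 further: 0% = growth equal to vehicle treated cultures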; settings: S. cerevisiae cln2 rad14 strain, active compounds read high
How it was run: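 Strain: cln2 rad14 yeast, altered in cell cycle control and DNA damage repair. Read-out: growth inhibition vs vehicle.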

[5] = NCI Yeast Anticancer Drug Screen. Data for the bub3 strain (AID 167); settings: S. cerevisiae bub3 mutant strain, active compounds read high
How it was run: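 Yeast carrying a defined mutation is treated with each compound, and growth is compared with that of vehicle-exposed cells to give inhibition.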

[6] = NCI Yeast Anticancer Drug Screen. Data for the mlh1 rad18 strain (AID 175); settings: S. cerevisiae mlh1 rad18 strain growth inhibition, active compounds read high
How it was run: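 A repair-deficient yeast strain is exposed to test compound, and growth is scored relative to vehicle-treated controls.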

[7] = at 5.0 µM (retest, dose inferred, filed as 0.5)
[8] = at 50.0 µM (retest, dose inferred, filed as 5.0)

Row | SMILES | growth inhibition [1, 7] | growth inhibition [1, 8] | growth inhibition ([1]; at 50.0 µM) | growth inhibition [2, 7] | growth inhibition [2, 8] | growth inhibition ([2]; at 50.0 µM) | growth inhibition [3, 7] | growth inhibition [3, 8] | growth inhibition ([3]; at 50.0 µM) | growth inhibition [4, 7] | growth inhibition [4, 8] | growth inhibition ([4]; at 50.0 µM) | growth inhibition [5, 7] | growth inhibition [5, 8] | growth inhibition ([5]; at 50.0 µM) | growth inhibition [6, 7] | growth inhibition [6, 8] | growth inhibition ([6]; at 50.0 µM)
1 | O=C(NCCc1c(-c2ccccc2)[nH]c2ccccc12)C(F)(F)C(F)(F)F | 21% | 21% | 86.5% (active) | 1% | 1% | 91% (active) | 33% | 33% | 84.8% (active) | 4% | 4% | 81.6% (active) | 5% | 5% | 79% (active) | 23% | 23% | 30.1%
2 | Cc1oc2c(c1C(=O)c1ccccc1)C(=O)c1ccccc1C2=O | 33% | 99% (active) | 88.2% (active) | 19% | 99% (active) | 92.7% (active) | 31% | 99% (active) | 93.2% (active) | 22% | 98% (active) | 92.8% (active) | 39% | 99% (active) | 91.7% (active) | 25% | 99% (active) | 82% (active)
3 | N#Cc1cccc(C[P+](c2ccccc2)(c2ccccc2)c2ccccc2)c1 | 14% | 45% | 78.3% (active) | -1% | 22% | 46% | 3% | 38% | 75.8% (active) | 8% | 6% | 42.9% | 4% | 32% | 45.8% | 7% | 30% | 56.8%
4 | CCOC(=O)C(=Cc1ccc(C(=O)OC)cc1)C(=O)OCC | 10% | 58% | 82.2% (active) | 11% | 86% (active) | 75.2% (active) | -2% | 63% | 75.3% (active) | 38% | 80% (active) | 69.5% | 12% | 93% (active) | 77.2% (active) | 14% | 88% (active) | 62.8%
5 | N#CC(C#N)=Cc1ccc(Oc2ccccc2)cc1 | 2% | 31% | 88.2% (active) | -21% | 54% | 82.1% (active) | 13% | 56% | 58.9% | 25% | 62% | 66.3% | -6% | 90% (active) | 83.7% (active) | 2% | 77% (active) | 73.9% (active)
6 | [N-]=[N+]=Nc1c(-c2ccccc2)c(Cl)nc2ccccc12 | 11% | 99% (active) | 76% (active) | -7% | 98% (active) | 76.1% (active) | -4% | 98% (active) | 85.2% (active) | 20% | 98% (active) | 82.9% (active) | -33% | 97% (active) | 87.4% (active) | 2% | 98% (active) | 87.2% (active)
7 | O=C(Nc1ccccc1C(=O)NC(=O)c1ccccc1NC(=O)c1ccccc1)c1ccccc1 | -4% | 99% (active) | 58.9% | 10% | 99% (active) | 57.5% | -2% | 99% (active) | 54.8% | 4% | 99% (active) | 40.8% | -1% | 99% (active) | 46.1% | 5% | 99% (active) | 63.5%
8 | CC1=C(C(=O)Nc2cccc3ccccc23)C(c2cccc([N+](=O)[O-])c2)C(C(=O)Nc2cccc3ccccc23)=C(C)N1 | 27% | 40% | 76.2% (active) | 22% | 50% | 60.2% | 7% | 32% | 77.1% (active) | -3% | 14% | 70.6% (active) | 34% | 58% | 81.5% (active) | -22% | 23% | 88.1% (active)
9 | O=C(O)c1ccc2c(Br)ccc3c2c1CC3 | 13% | 8% | 77.3% (active) | -13% | 25% | 56.1% | -6% | 16% | 73.5% (active) | -8% | -1% | 18.1% | -2% | 20% | 8.05% | 34% | 35% | 68.6%
10 | CCOc1ccc2nc(C)cc(C)c2c1 | -1% | 75% (active) | 26.6% | -23% | 31% | -13.4% | -7% | 60% | -0.25% | 1% | 2% | 34.5% | -8% | 63% | -17.2% | -4% | 63% | 38.6%
